# Only some compounds are listed: those with a hit (about 4.7% of all), similar ones and a draw of the others.
# TRHR ag: qHTS for Small Molecule Agonists and Allosteric Enhancers of Human TRH Receptor: Primary Screen for Agonists | 360,000 compounds, 0.18% hits | Thyrotropin-releasing hormone receptor (Homo sapiens), P34981 | AID 493084, 2011 | TRHR cells, calcium flux fluo-8, FDSS agonist mode | activation, % at 2 µM; note: 0% is about no effect
# Target sequence (P34981 whole entry, looked up): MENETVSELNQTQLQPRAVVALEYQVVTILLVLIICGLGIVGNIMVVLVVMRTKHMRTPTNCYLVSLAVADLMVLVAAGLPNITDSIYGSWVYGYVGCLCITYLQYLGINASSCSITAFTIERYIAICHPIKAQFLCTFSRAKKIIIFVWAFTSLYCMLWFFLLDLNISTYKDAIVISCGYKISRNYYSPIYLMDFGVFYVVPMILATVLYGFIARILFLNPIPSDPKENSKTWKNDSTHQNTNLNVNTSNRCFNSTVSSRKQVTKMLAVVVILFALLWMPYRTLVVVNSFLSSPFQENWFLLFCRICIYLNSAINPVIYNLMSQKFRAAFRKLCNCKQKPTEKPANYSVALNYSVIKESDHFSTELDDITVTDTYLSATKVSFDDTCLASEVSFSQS
#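 In this calcium-flux screen, cells bearing human TRHR are dye-loaded with fluo-8, baselined for 10 cycles, then exposed to library compounds; positive kinetic calcium responses during the agonist phase mark hits, with TRH as control.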
# D1 potentiator: Potentiators of Human D1 Dopamine Receptor: qHTS. D(1A) dopamine receptor (Homo sapiens), P21728. potentiation, % at 10 µM. HEK293 TREx D1 cells, calcium flux, dopamine EC20 potentiation. AID 504651, 2011. 360,000 compounds, 0.036% hits; in the data active = potentiation above about 30%; note: 0% is about no effect
# D1 antagonist: Antagonist of Human D 1 Dopamine Receptor: qHTS | D(1A) dopamine receptor (Homo sapiens), P21728 | HEK293 TREx D1 cells, calcium flux, dopamine EC80; active compounds read low | activity change, negative = inhibition, % at 10 µM | 360,000 compounds, 3.2% hits; in the data active = activity change below about -30%; note: % is set by controls: 0 for no effect and ±100 for the full control effect
#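 Tetracycline-induced HEK293 Trex D1 cells, force-coupled to calcium, dye-loaded; compounds added and read 180 s, then EC80 dopamine added and calcium flux tracked kinetically another 180 s.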
# D1 agonist: Allosteric Agonists of the Human D1 Dopamine Receptor: qHTS; HEK293 T-REx D1 cells, calcium flux, agonist mode; AID 504660, 2011; activation, % at 2 µM; 360,000 compounds, 1% hits; note: 0% is about no effect
#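 Inducible HEK293 T-REx D1 cells, force-coupled to calcium signalling, were plated at 4000 cells/well with tetracycline and held overnight at 30 C. After no-wash calcium dye loading, compound-evoked calcium rise over 180 s flagged agonists.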
# TRHR enhancer: qHTS for Small Molecule Agonists and Allosteric Enhancers of Human TRH Receptor: Primary Screen for Enhancers; Thyrotropin-releasing hormone receptor (Homo sapiens), P34981; TRHR cells, fluo-8 calcium fluorescence, EC20 TRH enhancement; enhancement, % at 2 µM; 360,000 compounds, 0.66% hits; in the data active = enhancement above about 30%; note: 0% is about no effect
#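 TRHR-expressing cells loaded with fluo-8 calcium dye were read kinetically (ex 480/em 530) during compound addition, then stimulated with an EC20 of TRH (10 nM final). Enhancement of the Gq-mediated intracellular calcium response was scored.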
# Starred values were filed as active, the others as inactive; nt = not tested or not shown. Cut-off read from the data, not from the text of the source, unless noted: active = activation above about 30%; inactive = the rest.
SMILES,TRHR ag,D1 potentiator,D1 antagonist,D1 agonist,TRHR enhancer
CC(=O)OCC1(C)CN(c2ccccc2)N(C(C)=O)C1=O (stereo not given),-1,-1,-3,4,11
Cc1ccc(C(=O)C(C)OC(=O)Cn2cnc3c2c(=O)n(C)c(=O)n3C)cc1 (stereo not given),0,-12,-8,0,-2
CCn1c(C)cc(/C=C2\SC(=O)N(CC(=O)Nc3ccc(C)c(C)c3)C2=O)c1C,0,-2,-38*,0,16
O=C(NCCCN=C1NS(=O)(=O)c2ccccc21)c1ccc(S(=O)(=O)N2CCCCC2)cc1,-1,-1,-35*,7,-5
CCN1C/C(=C/c2ccc(N3CCOCC3)cc2)C(=O)/C(=C/c2ccc(N3CCOCC3)cc2)C1,28,-6,5,88*,4
COc1cccc2c1C(=O)c1c(O)c3c(c(O)c1C2=O)C[C@@](O)(C(=O)CO)C[C@@H]3O[C@H]1C[C@H](N)[C@H](O)[C@H](C)O1,13,-4,-7,34*,-3
Cc1noc(C)c1COc1ccccc1C(=O)NCCc1ccc(S(N)(=O)=O)cc1,0,-11,-34*,2,-5
O=C(CCSCc1cnn(-c2ccccc2)c1-n1cccc1)NCc1ccc(Cl)cc1,-1,1,-52*,-1,-6
CCOc1ccc(C2C(C#N)=C(N)SC(N)=C2C#N)c(OCC)c1,0,2,3,3,0
FC(F)(F)c1cc(N2CCNCC2)c2ccccc2n1,0,-1,7,2,10
CC(=O)c1ccc(NC(=O)Nc2sc3nc4n(c(=O)c3c2C)CCC(C)CC4)cc1 (stereo not given),0,-2,-5,0,4
CCCOc1ccccc1C(=O)Nc1ccc(S(=O)(=O)N2CCN(C)CC2)cc1,0,-12,-49*,4,-2
COc1ccc(OC)c(C(C)NC(=O)C(C)n2cc([N+](=O)[O-])cn2)c1 (stereo not given),0,4,1,4,-1
CCCCc1cc(=O)oc2cc(C)cc(O)c12,5,-9,-35*,18,-7
COc1cccc(Oc2cn[nH]c2-c2ccc(O)cc2O)c1,0,-7,-9,3,19
CCO[C@H]1OC(C(=O)N2CCN(Cc3ccc4c(c3)OCO4)CC2)=C[C@@H](C2CCCCC2)[C@@H]1CCCO,-1,-4,10,-4,38*
COc1ccc(C(CC(=O)O)N2C(=O)CCC2=O)cc1 (stereo not given),-1,-1,0,1,-3
COc1ccc(/C=C/C(=O)Nc2cc(C)nn2-c2nc3ccccc3[nH]2)cc1,1,-10,-41*,4,28
Cc1cccc(NC(=O)CN(C)C(=O)c2ccc3ccccc3n2)c1C,0,-1,-9,6,-1
Cc1ccc(N=Nc2c(N)[nH]n3c(=O)cc(-c4ccccc4)nc23)cc1,1,-16,-23,1,3
Cc1cc(C)nc(SCCCNCc2ccc(Br)cc2)n1,1,-4,-28,36*,0
CCCCCCCC(O)CC(CC1CCCCC1)C(=O)NN (stereo not given),0,-6,12,2,33*
CCOc1ccc(NC(=O)Cn2cnc3c(oc4ccccc43)c2=O)cc1,0,-2,2,0,17
COc1cccc(CC(NC(C)=O)C(=O)NC2CCN(C(=O)c3ccncc3)CC2)c1OC (stereo not given),1,-6,-14,1,2
N#Cc1ccc(C(CC(=O)O)N2Cc3ccccc3C2=O)cc1 (stereo not given),1,-6,13,2,-4
Cc1ccccc1OCC(O)CN1CCN(CC(O)COc2ccccc2C)C(C)C1 (stereo not given),0,-12,-40*,7,-9
S=C(NCc1ccc(Cl)cc1)Nc1ccc(Cl)cc1Cl,1,-11,-21,19,-8
Cc1ccc(S(=O)(=O)N2CCN(C(=O)C(Cc3ccccc3)NC(=O)c3ccccc3)CC2)cc1 (stereo not given),0,1,12,0,-4
NS(=O)(=O)c1ccc(Sc2ccccn2)c([N+](=O)[O-])c1,-1,-4,-33*,2,22
Cc1cccc(NC(=O)CN2CCN(C(=O)C3CCCO3)CC2)c1C (stereo not given),1,-1,-12,1,5

# Assay outcomes as filed in PubChem BioAssay.
